Sampled rows, rich in hits. Any-hit rate of the full collection: about 11%.
HCV inhibitor: HCV inhibition; hit rate 3.4% among 340,000; Potency, µM (titrated, usually from 41.8 µM), without a hit: at the highest dose activity change, negative = inhibition, actives largely listed as inhibitors; Huh7.5.1 HCVcc-Cre infection, luciferase reporter, 44 h; AID 651820
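Luciferase read-out (15 sec integration) after a 15 min room-temperature substrate step quantifies HCVcc-Cre infection. Cells, 1,000 per well, had compound added 4 h post-plating, then virus at ~0.5 moi, and were cultured 44 h.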
AMA1-RON2 inh: inhibitors of Plasmodium falciparum AMA1-RON2 interaction; AlphaScreen AMA1-biotinylated RON2 peptide binding; Potency, µM (doses to about 58.2 µM), for inactives: at the top dose activity change, negative = inhibition, actives largely listed as inhibitors; hit rate 0.2% among 360,000; AID 720542;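 also: 0% = vehicle wells and -100% = peptide control; nearly all actives have a fitted effect of over 45% in size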
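AMA1 (3D7) with his tag at 25 nM final met compounds first, then biotinylated RON2 peptide at 25 nM; detection used donor plus acceptor beads, 10 µg/mL apiece, read by AlphaScreen after 30 min at room temperature.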
Pf growth 48h: inhibits P. falciparum growth in the first generation, 48 h; P. falciparum luciferase growth in erythrocytes, 48 h; Potency, µM (top dose mostly 28.7 µM), inactives show at the top dose activity change, negative = inhibition, usual class: inhibitors; hit rate 5.9% among 310,000; AID 504832
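Erythrocytes infected with P. falciparum carrying an integrated firefly luciferase reporter (2% hematocrit, 0.1% parasitemia final) were exposed to compounds in RPMI 1640 with 0.5% Albumax at 37 C, 5% CO2. Growth inhibition was scored as reduced luminescence.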
Pf growth 96h: P. falciparum growth inhibition at 96 hours; Potency, µM (series often up to 28.7 µM), for the others: at the top dose activity change, negative = inhibition, most hits filed as inhibitors; P. falciparum luciferase reporter growth, 96 h; hit rate 6.9% among 320,000
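Parasite growth measured via integrated firefly luciferase reporter in P. falciparum. Infected erythrocytes at 2% hematocrit, 0.05% parasitemia final were treated 96 hours at 37 C under 5% CO2, and luminescence was read.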
* = called active by the depositor; u = inconclusive; x = no result shown. Calls follow the shape of the dose curve; as a rule, active = well fitted curve in the direction sought with a large enough effect; inconclusive = small, poorly fitted or top-dose-only effect, or another doubt; inactive = no such curve, though single readings can be large; an effect the other way counts as inactive or inconclusive. Unless noted, % is scaled to controls: 0 for no effect and ±100 for the full control effect; potency is read from the fitted curve at half-maximal effect.

SMILES	HCV inhibitor	AMA1-RON2 inh	Pf growth 48h	Pf growth 96h
CCOc1nc(N2CCCCC2)nc(-n2cc(-c3ccccc3)nn2)n1	4.0%	7.9%	-16.0%	-24.2%
CC(=O)c1c(C)[nH]c(C(=O)OCc2cccc(C)c2)c1C	15.8µM*	0.0%	46.4%	103.4%
Cc1nn(S(=O)(=O)c2ccc(F)cc2)c(C)c1S(=O)(=O)N1CCOCC1	25.3%	-1.5%	9.0%	-4.3%
Cc1ccc(C(=O)Cc2ccccc2)cc1	-2.4%	63.5%	x	x
COc1ccc(CCNC(=O)CCc2cn(C)c3ccccc23)c(OC)c1OC	u	6.0%	11.7µM*	u
CN(C)S(=O)(=O)c1ccc(NC(=O)Cn2c(-c3ccccc3)noc2=O)cc1	6.7%	32.3%	x	4.65µM*
Cc1ccc(-n2c(SCC(=O)N3CC(=O)Nc4ccccc43)nc3ccccc3c2=O)cc1	4.7%	-7.6%	13.1µM*	u
C[C@H](CO)N1C[C@H](C)[C@@H](CN(C)S(=O)(=O)c2ccc(F)cc2)Oc2ccc(NC(=O)Nc3ccc(C(F)(F)F)cc3)cc2C1=O	31.6µM*	-2.8%	x	x
O=[N+]([O-])c1ccc(/C=N/NS(=O)(=O)c2ccc(Cl)cc2)o1	7.2%	-1.8%	16.9%	0.3%
CN(CC1CCCN(CCc2ccc(F)cc2)C1)C(=O)CCC(N)=O (stereo not drawn)	7.1%	-21.0%	u	u
Cc1cccc(NC(=S)N(C)C)c1C	6.5%	4.6%	35.7%	7.2%
CCCOCC(O)CC(Cc1ccccc1)C(=O)NN (stereo not drawn)	17.4%	76.1%	1.3%	26.7%
O=C(OCC(=O)N1CCN(C(=O)c2ccco2)CC1)c1cncc(Br)c1	7.0%	-10.1%	12.2%	-18.7%
CCc1cccc(CN2CCC(CNC(=O)Nc3ccc(Cl)cc3)CC2)c1	7.1%	3.6%	4.65µM*	u
O=C([O-])c1ccccc1-[n+]1c(-c2ccccc2)cc(-c2ccccc2)cc1-c1ccccc1	-8.2%	-12.9%	11.7µM*	4.65µM*
Cc1cc(C(=O)Nc2ccccc2C(F)(F)F)no1	11.4%	-14.4%	1.7%	10.4µM*
COC(=O)C1=C(c2ccc(F)cc2OCc2ccccc2)C[C@@H]2CC[C@H]1N2C(=O)NCc1ccccc1Br	u	-1.6%	4.15µM*	1.31µM*
CCN(CC)S(=O)(=O)c1ccc(C(=O)C(C#N)c2ccccn2)cc1 (stereo not drawn)	10µM*	31.9%	u	21.0%
COc1ccc(C(=O)CN2CCN(c3cc(C)nc4ccccc34)CC2)cc1	10µM*	-5.8%	u	u
CNC(=O)C[C@@H]1C(=O)N(c2ccc(OC)cc2)CC1(C)C	x	1.8%	x	x
OCc1cc(C(O)CNCCCCCCOCCCCc2ccccc2)ccc1O (stereo not drawn)	8.91µM*	5.3%	13.1µM*	12µM*
CCOC(=O)CCSc1nc(N2CCOCC2)c2c(c1C#N)CC(C)(C)OC2	-0.4%	-5.4%	4.65µM*	36.4%
CCN(CC)CCn1c(=N)n(CC(=O)c2ccc(C)cc2)c2ccccc21	u	-4.5%	4.65µM*	19.5%
O=c1nc(N/N=C/c2c[nH]c3ccccc23)cn[nH]1	3.1%	72.6%	193.2%	0.415µM*
Cc1ccc(S(=O)(=O)N/N=C\c2ccc([N+](=O)[O-])o2)cc1	12.6µM*	-3.6%	3.6%	5.4%
SMILES	HCV inhibitor	AMA1-RON2 inh	Pf growth 48h	Pf growth 96h
Cc1ccc(NC(=O)c2ccc(NCc3ccco3)c([N+](=O)[O-])c2)cc1Cl	-10.2%	13.9%	u	70.7%
O=C(CN1C(=O)CCC1=O)Nc1cccc(NC(=O)CN2C(=O)CCC2=O)c1	-0.1%	-1.3%	13.0%	34.8%
O=C(Nc1cccc(Cl)c1)N1CCC(CO)(CCOc2ccccc2)CC1	-18.3%	-1.3%	-5.6%	13.1µM*
COCCn1c(SCC(=O)N2CC(=O)Nc3ccccc32)nc2ccccc2c1=O	1.1%	-6.6%	u	u
CC1CCCCC1=NNC(=O)c1ccccc1 (stereo not drawn)	x	48.6%	x	x
CCOC(=O)C(C)Sc1nc(N2CCOCC2)c2c(c1C#N)CC(C)(C)OC2 (stereo not drawn)	-20.9%	4.8%	x	x
Cc1ccccc1Nc1nnc(SCC(=O)NC2CCCc3ccccc32)s1 (stereo not drawn)	-31.1%	-10.8%	u	u
CCc1nc(C(N)=O)c2[nH]c(=O)n(-c3ccc(OC)cc3OC)c2n1	2.8%	5.1%	22.4%	54.3%
CCc1c(C#N)c(SCc2c(C)noc2C)nc2c1C(=O)CC(C)(C)C2	-21.0%	-23.4%	u	-21.6%
CCOc1ccc(NC(=O)CNC(=O)c2cccs2)cc1	11.5%	1.6%	30.9%	-0.1%
Cc1ccc2cc(CN(C(=O)c3ccncc3)C(C)C)c(=O)[nH]c2c1	-26.0%	-1.9%	u	8.28µM*
COc1ccc(N2CCn3c2nc2c3c(=O)n(CCc3ccccc3)c(=O)n2C)c(OC)c1	x	x	-5.7%	11.7µM*
O=C(/C=C/c1ccccc1)Nc1ccc(CN2CCOCC2)cc1	2.1%	-2.8%	84.6%	37.3%
COc1ccccc1C(=O)Nc1ccc(NC(=O)c2ccco2)cn1	u	9.3%	22.5%	30.6%
O=C(CN1C(=O)c2cccnc2Oc2ccc(Cl)cc21)Nc1ccccc1F	-22.7%	-9.3%	u	6.6%
CCCCC(=O)Nc1ccc(C(=O)Nc2ccc(OC)cc2[N+](=O)[O-])cc1	u	4.0%	-22.3%	3.7µM*
O=C(Nc1ccc(CN2CCOCC2)cc1)c1ccc(Br)o1	12.3%	0.0%	65.6%	196.2%
Cc1csc(CN(C)C(=O)CC2C(=O)NCCN2Cc2ccc(F)cc2Cl)n1 (stereo not drawn)	0.8%	33.0%	1.6%	75.1%
CN1CC[C@@]2(C)c3cc(O)ccc3N(C)[C@@H]12	u	-14.3%	x	x
CC(=O)c1cccc(OCC(O)CN2CCN(C(=O)c3ccco3)CC2)c1 (stereo not drawn)	9.7%	14.7%	-1.3%	-0.2%
N#Cc1nc(-c2ccc(F)cc2)oc1N1CCCC1	1.5%	-20.6%	41.8%	0.294µM*
CCN(CC)CCCNC(=O)c1cn(CC(C)C)c(=O)c2c1c1ccccc1n2C	-16.1%	-5.4%	8.1%	6.8%
CCc1nnc(NC(=O)c2cccc(S(=O)(=O)N3CCN(c4ccccc4)CC3)c2)s1	-18.5%	18.7%	x	10.4µM*
COC(=O)C1=CN(C(C)C)C=C(C(=O)OC)C1c1cc(Br)c(OC)c(OC)c1	-4.0%	53.6%	4.65µM*	7.38µM*
Cc1ccc(C(=O)C[n+]2cccc3ccccc32)cc1	-12.4%	-5.5%	13.1µM*	4.15µM*

Assay outcomes as filed in PubChem.
